Records with an inconclusive call do not appear. The source made the active and inactive calls. The call rests on the fitted dose curve; in most records, active means well fitted inhibition curve with a large enough effect; inconclusive means small, poorly fitted or top-dose-only effect; inactive means no such curve, though single readings can be large or run the other way.
Potency means the concentration at half of the fitted maximal effect.

The assay is described as follows: qHTS Screen of the MIPE 4.0 Collection Against Ewings Sarcoma (TC71) (AID 1259253). Further: nearly all actives have a fitted effect of over 40% in size. The settings on record: TC71 Ewing sarcoma viability, CellTiter-Glo, 48 h; series mostly up to 45.8 µM. The source says:
There is a large unmet medical need for treatments for Ewing sarcoma, a pediatric sarcoma. We sought to identify compounds that inhibited Ewing sarcoma cells in vitro with the goal to then test promising drugs in two drug combinations in vitro to look for synergistic drug combinations. Promising combinations would then proceed to additional validation, including in vivo testing.
Using the NCATS developed oncology compound library called the Mechanism of Interrogation Plate (MIPE), four Ewing sarcoma cell lines were evaluated (TC32, TC71, RDES, EW8). Compounds, in a 12-point titration series, were incubated with cells for 48 hours and the read out was cell viability (CellTiter-Glo from Promega). These initial experiments were used to select appropriate concentrations of each single agent for subsequent two-drug matrix combinations such that the concentrations in the matrices would span both activity and non-activity.
Cells, in the log phase of growth, were seeded in 5 uL of RPMI plus 5% FBS, […] L-glutamine, 100 U/ml penicillin and 100 ug/ml streptomycin into 1536-well solid-bottom white tissue culture treated Greiner Bio One Plates (789173-F) using a MultiDrop Combi (Thermofisher Scientific) dispenser and a small sterile cassette. One column was media alone to be used as a :"no cells" control. The plates were then covered with sterilized stainless steel gasketed lids from Kalypsys. After allowing cells to attach for 4 hours, 23 nL of test compound or control (negative control DMSO and positive control 9.2 uM Bortezomib-final) were added from a 1536-well polypropylene compound source plate to each well using a 1536 head pin tool from Kalypsys. Cells were then incubated for 48 hours at 37C, 95% relative humidity and 5% CO2. After 48 hours, plates were removed from the incubator and 3 uL of CellTiter-Glo (Promega) was added using an Aurora Flying Reagent Dispenser Bioraptor. Plates were incubated at room temperature for 10 minutes prior to reading the luminescence on the Viewlux (PerkinElmer). The relative luciferase units are used to calculate the percent activity using the activity of DMSO in the cells and no cells columns for normalization of no inhibition and full inhibition respectively.
Take `CCC(=C(c1ccccc1)c1ccc(OCCN(C)C)cc1)c1ccccc1`: the Potency was 16.6 µM (active).

As for `Cc1ccc2nc(NC(=O)CSc3nc4c(c(=O)n3-c3ccccc3)SCC4)sc2c1`, the Potency is 20.9 µM (active). Consider `C=CC(=O)Nc1cc2c(Nc3ccc(F)c(Cl)c3)ncnc2cc1C#CC(C)(C)N1CCN(C)CC1`, for which the Potency was 2.64 µM (active).

Consider `CC(C)c1cc(-c2n[nH]c(=O)n2-c2ccc3c(ccn3C)c2)c(O)cc1O`, for which the Potency is 0.0662 µM (active). The figure for `Cc1cc(CN2CCN(c3c(Br)cnc4nc(-c5ccc(N6CCN(C)CC6)cc5)[nH]c34)CC2)no1` is 18.7 µM (active); for `Nc1ccccc1NC(=O)c1ccc(CNc2nccc(-c3cccnc3)n2)cc1` it is 1.05 µM (active). The figure for `CC(=O)Nc1sc2c(c1-c1nc3ccccc3s1)CNC2` is 14.8 µM (active); for `CN[C@H]1CCc2cc(OC)c(OC)c(OC)c2-c2ccc(OC)c(=O)cc21` it is 0.0033 µM (active); for `CN1c2cc(O)c(N=NC(N)=O)cc2CC1S(=O)(=O)O` (stereo not given) it is “inactive”. The figure for `C1=CCOCc2cc(ccc2OCCN2CCCC2)Nc2nccc(n2)-c2cccc(c2)OCC1` is 4.69 µM (active); for `Cc1cnc(Nc2ccc(F)cc2Cl)nc1-c1c[nH]c(C(=O)N[C@H](CO)c2cccc(Cl)c2)c1` it is 18.7 µM (active).

In the case of `COc1ccc2c(c1)CC[C@@H](CN(C)CC(=O)O)[C@H]2c1ccccc1`, the Potency is 3.72 µM (active). The entry for `COc1ccc(CC2SC(=O)NC2=O)cc1C(=O)NCc1ccc(C(F)(F)F)cc1` (stereo not given) is “inactive”; for `O=C(c1ccc(Nc2nccc(-c3cc4ccccc4s3)n2)cc1)N1CCC(N2CCCC2)CC1` it is 18.7 µM (active); for `CN1CCN(c2ccc3nc(-c4c(N)c5c(F)cccc5[nH]c4=O)[nH]c3c2)CC1` it is 11.8 µM (active).

With `Cc1nc2ccc(CN(C)c3ccc(C(=O)N[C@@H](CCC(=O)O)C(=O)O)s3)cc2c(=O)[nH]1`, the Potency was 0.0209 µM (active). The figure for `C[C@@H](Oc1cc(-c2cnn(C3CCNCC3)c2)cnc1N)c1c(Cl)ccc(F)c1Cl` is 14.8 µM (active); for `c1cc(-c2cnn3cc(-c4ccc(OCCN5CCCCC5)cc4)cnc23)ccn1` it is 14.8 µM (active). To `O=C(Nc1ncc(-c2cc(C(F)F)nn2-c2c(Cl)cccc2Cl)s1)C1CC1` belongs 0.743 µM (active); to `O=c1[nH]c(=O)n(C2CCCO2)cc1F` (stereo not given), “inactive”; to `COc1ccc(C(=O)CC2(O)C(=O)Nc3c(Cl)ccc(Cl)c32)cc1` (stereo not given), 3.32 µM (active).

Regarding `Cc1cc(Nc2cc(CN3CCOCC3)c3nc(C)c(Cc4ccc(Cl)cc4F)n3n2)n[nH]1`, the Potency is 14.8 µM (active). To `COc1ccc(-c2cc3c(C)nc(N)nc3n(C3CCC(OCCO)CC3)c2=O)cn1` (stereo not given) belongs 0.0743 µM (active). To `Clc1cccc(-c2nnnn2Cc2cccnc2)c1Cl` belongs “inactive”. To `CC1COC2(CCN(c3nc(=O)c4cc(C(F)(F)F)cc([N+](=O)[O-])c4s3)CC2)O1` (stereo not given) belongs “inactive”. Turning to `N#CCNC(=O)c1ccc(-c2ccnc(Nc3ccc(N4CCOCC4)cc3)n2)cc1`, the Potency is 4.69 µM (active). The figure for `Cc1c(NC(=O)OC[C@@H]2COCCN2)cn2ncnc(Nc3ccc4c(cnn4Cc4cccc(F)c4)c3)c12` is 1.05 µM (active); for `CNC(=O)CN1CCC(Oc2cc3c(Nc4cccc(Cl)c4F)ncnc3cc2OC)CC1` it is 0.0526 µM (active); for `CCOc1cc2ncc(C#N)c(Nc3ccc(F)c(Cl)c3)c2cc1NC(=O)C=CCN(C)C` it is 0.132 µM (active). To `O=C(NCCS(=O)(=O)c1ccc(C(F)(F)F)cn1)c1ccc(Cl)cc1` belongs “inactive”; to `O=C(c1cncc(Br)c1)N1CCC(N2CCCC2)CC1`, “inactive”. In the case of `COCCn1c2c([n+](Cc3cnccn3)c1C)C(=O)c1ccccc1C2=O`, the Potency was 0.0166 µM (active). The figure for `CC(C)(O)c1cc2nc(-c3cnc(N)nc3)nc(N3CCOCC3)c2s1` is 0.132 µM (active); for `Cc1cccc(C=NNc2cc(N3CCOCC3)nc(OCCc3ccccn3)n2)c1` it is 16.6 µM (active); for `Clc1cccc(-n2nnnc2NCc2ccccc2Oc2ccccn2)c1Cl` it is “inactive”.

As for `Cc1c(CN2CCN(S(C)(=O)=O)CC2)sc2c(N3CCOCC3)nc(-c3cnc(N)nc3)nc12`, the Potency was 0.0662 µM (active).

In the case of `Nc1nc(NCCNc2ncc(-n3ccnc3)c(-c3ccc(Cl)cc3Cl)n2)ccc1[N+](=O)[O-]`, the Potency entry was “inactive”. The figure for `CN(C)CC=CC(=O)Nc1cc2c(Nc3ccc(F)c(Cl)c3)ncnc2cc1O[C@H]1CCOC1` is 16.6 µM (active); for `c1nc2nc(Nc3ccc(N4CCOCC4)cc3)nc(NC3CCCCC3)c2[nH]1` it is 2.64 µM (active); for `CCCn1c(=O)c2[nH]c(-c3cnn(Cc4cccc(C(F)(F)F)c4)c3)nc2n(CC)c1=O` it is “inactive”.

These data come from PubChem BioAssay (NCATS).
